Assay [1] in a line: qHTS of pediatric cancer cell lines to identify multiple opportunities for drug repurposing: Primary screen for TC32 cells (AID 1347089). Note: nearly all actives have a fitted effect of over 60% in size. In short, it runs like this: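 Measured quantity: luminescence from CellTiter-Glo, reflecting metabolically active TC32 cells following 48 h of compound. Curves came straight from multi-point titrations, with 8 or 11 points in primary and 11 in confirmatory screening.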
(In general: In qHTS, concentration-response curves come from the screen itself.)

A short description of assay [2]: qHTS of pediatric cancer cell lines to identify multiple opportunities for drug repurposing: Primary screen for SK-N-MC cells (AID 1347093). In short, it runs like this:
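Metabolically active cells were quantified by ATP-dependent luminescence (CellTiter-Glo, 15 min at room temperature) following 48 h treatment. Cells had been plated at 500-1,000 per well and settled for 5 h beforehand.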

A short description of assay [3]: qHTS of pediatric cancer cell lines to identify multiple opportunities for drug repurposing: Primary screen for SJ-GBM2 cells (AID 1347091). The gist of the method:
(§1)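 Eight- or eleven-point concentration series, 48 h treatment at 37 degrees C in growth media; readout CellTiter-Glo luminescence. Potency and efficacy were taken from the concentration-response curves.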

Assay [4] in a line: qHTS of pediatric cancer cell lines to identify multiple opportunities for drug repurposing: Primary screen for DAOY cells (AID 1347090). Note: nearly all actives have a fitted effect of over 55% in size. In short, it runs like this: as §1
Assay [5] is described as follows: qHTS of pediatric cancer cell lines to identify multiple opportunities for drug repurposing: Primary screen for A673 cells (AID 1347092). Note: nearly all actives have a fitted effect of over 45% in size. The gist of the method:
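Cells are plated, rested 5 h, dosed by pintool, incubated 48 h, then lysed with CellTiter-Glo and read by luminescence. DMSO is the neutral control; bortezomib at 2.3 uM final is the positive control.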

Results filed as inconclusive are left out. The source made the active and inactive calls. Calls come from the whole dose curve; as a rule, active = well fitted curve in the direction sought with a large enough effect; inconclusive = small, poorly fitted or top-dose-only effect, or another doubt; inactive = no such curve, though single readings can be large; an effect the other way counts as inactive or inconclusive.
Potency is the fitted concentration of half-maximal effect.

With `CCOC(CN1C(=O)[C@](CC(=O)Nc2ccc(C)cc2)(NC(=O)Nc2ccc(C)cc2)c2ccccc21)OCC`, the Potency result in assay [1] is “inactive”. Also, the Potency in assay [2] is 11.8 µM (active).

Turning to `CO[C@H]1C[C@@H]2CC[C@@H](C)[C@@](O)(O2)C(=O)C(=O)N2CCCC[C@@H]2C(=O)O[C@H]([C@H](C)C[C@@H]2CC[C@H](OC(=O)C(C)(CO)CO)[C@H](OC)C2)CC(=O)[C@H](C)C=C(C)[C@@H](O)[C@@H](OC)C(=O)[C@H](C)C[C@H](C)C=CC=CC=C1C`, the Potency in assay [3] was 11.8 µM (active).

As to `CS(=O)(=O)N(Cc1ccco1)CC(O)Cn1c2ccccc2c2ccccc21` (stereo not given), in assay [4], the Potency entry is “inactive”.

`COc1ccc(C2CC(c3ccccc3)=NN2c2ccc(S(N)(=O)=O)cc2)cc1` (stereo not given): the Potency entry in assay [4] was “inactive”. The Potency in assay [2] was 18.7 µM (active).

Consider `NC(=O)c1cccc(-c2cc(Nc3ccc(OC(F)(F)F)cc3)ncn2)c1`, for which the Potency result in assay [1], in assay [3] and in assay [2] was “inactive” each time.

In the case of `COc1cccc2c1CCCC2CCCN1CCN(C2CCCCC2)CC1` (stereo not given), the Potency result in assay [1] is “inactive”. The Potency in assay [3] and in assay [2] was 18.7 µM (active) in each case.

As for `NC(=O)c1cccc2[nH]c(-c3ccc([C@H]4CCCN4)cc3F)nc12`, the Potency entry in assay [4] and in assay [3] was “inactive” each time. Also, the Potency in assay [5] is 11.8 µM (active).

Turning to `CN1[C@@H]2CCC[C@@H]1CC(NC(=O)c1nn(C)c3ccccc13)C2` (stereo not given in full), the Potency result in assay [4], in assay [3], in assay [5] and in assay [2] was “inactive” throughout.

For `C=CCc1ccc(O)c(-c2ccc(O)c(CC=C)c2)c1`, the Potency entry in assay [1] is “inactive”. Also, the Potency in assay [5] and in assay [2] was 23.5 µM (active) throughout.

Take `COc1ccc(-c2nc(N3CCOCC3)c3sc(CN(C)c4ncc(C(=O)NO)cn4)cc3n2)cn1`: the Potency in assay [4] is 0.0118 µM (active); in assay [3], 0.0066 µM (active); in assay [2], 0.001 µM (active).

Take `Cc1c(NC(=O)c2ccc(C(C)(C)C)cc2)cccc1-c1cn(C)c(=O)c(Nc2ccc(C(=O)N3CCOCC3)cc2)n1`: in assay [1], the Potency entry was “inactive”. Further, the Potency in assay [2] is 18.7 µM (active).

For the molecule `CO[C@H]1C(=O)[C@]2(C)[C@@H](OC)C[C@H]3OC[C@@]3(OC(C)=O)[C@H]2[C@H](OC(=O)c2ccccc2)[C@]2(O)C[C@H](OC(=O)[C@H](O)[C@@H](NC(=O)OC(C)(C)C)c3ccccc3)C(C)=C1C2(C)C`, the values for the Potency in assay [1], in assay [5] and in assay [2] were 1.47 µM (active), 0.001 µM (active) and 29.6 µM (active), respectively.

Consider `COCCOc1nc(-c2ccc(Cl)c(Cl)c2)n(-c2ccc(NC(=O)CCl)cc2)n1`, for which the Potency entry in assay [1] is “inactive”. For the same molecule, the Potency in assay [3] is 16.6 µM (active); in assay [5], 4.69 µM (active); in assay [2], 4.69 µM (active).

As for `NC(=O)c1cnc(-c2ccc(C3(N)CCC3)cc2)c(-c2ccccc2)c1`, the Potency entry in assay [4] is “inactive”. The Potency in assay [2] is 1.48 µM (active).

With `CN1CCN(CCOc2cc(OC3CCOCC3)c3c(Nc4c(Cl)ccc5c4OCO5)ncnc3c2)CC1`, the Potency entry in assay [1] is “inactive”. In addition, the Potency in assay [3] is 9.35 µM (active); in assay [5] it was 11.8 µM (active); in assay [2] it was 11.8 µM (active).

Consider `O=C1Nc2ccc(Cl)cc2C(C#CC2CC2)(C(F)(F)F)O1` (stereo not given), for which, in assay [2], the Potency was 13.2 µM (active).

Turning to `COCCCCC(=NOCCN)c1ccc(C(F)(F)F)cc1`, the Potency result in assay [1] and in assay [3] was “inactive” throughout. The results for the Potency in assay [5] and in assay [2] were 23.5 µM (active) and 10.5 µM (active), respectively.

On to `COC(=O)C1=CO[C@@H](O)[C@@H]2C(CO)=CC[C@@H]12`, for which the Potency result in assay [1] and in assay [5] was “inactive” in each case. In assay [2], the Potency is 29.6 µM (active).

Regarding `CCCCCNC(=O)N1CCC(CN(Cc2ccc(Cl)cc2)Cc2ccc([N+](=O)[O-])s2)C1` (stereo not given), the Potency entry in assay [1] and in assay [3] was “inactive” in each case. Moreover, the Potency is 23.5 µM (active) in assay [5] and 9.35 µM (active) in assay [2].

For `Cc1c(O)cccc1C(=O)N[C@@H](CSc1ccccc1)[C@H](O)CN1C[C@H]2CCCC[C@@H]2C[C@@H]1C(=O)NC(C)(C)C`, the Potency entry in assay [1] is “inactive”. Further, the results for the Potency in assay [3] and in assay [2] were 18.7 µM (active) and 16.6 µM (active), respectively.

These data come from PubChem BioAssay (NCATS).
